In ChEMBL document CHEMBL3988442, “University of Dundee, Small-Polar-MMV Screening Library” (2021):
About 13,000 (27%) of roughly 48,000 compounds showed an effect of 50% or more. This is one part of the list.

These molecules were tested on Wolbachia pipientis (assay: Anti-Wolbachia Cell-Based Screen). Conditions: 5 µM.
Type: functional
Parameters: scale not given: in the data most compounds retested in dose-response had high values
With `CCOc1ccccc1NC(=O)NCc1ccoc1` the “Percent Effect” value was 6.288%. For `Cc1cnn(CC2CN(Cc3nnc(C4CC4)n3C)CCO2)c1` (stereo not drawn), the “Percent Effect” value was 99.89%. With `Cc1ccc(F)c(C(=O)N2C[C@@H](C(=O)O)[C@H](c3ccccc3)C2)c1Cl` the “Percent Effect” value was 13.68%. In the case of `CC1(C)CN(C(=O)CC2CCS(=O)(=O)CC2)C[C@]1(C)O`, the “Percent Effect” value is reported as 8.618%. In the case of `CCN1CCC(N2CCC(C(=O)N(C)C)CC2)CC1.O=C(O)C(F)(F)F.O=C(O)C(F)(F)F`, the “Percent Effect” value is reported as 104.7%. In the case of `Cc1ccnc(C(NC(=O)c2sc(C)nc2C)C2CC2)n1` (stereo not drawn), the “Percent Effect” value is reported as -13.48%. For `CC(C)CN1C(=O)CO[C@@H]2CN(C(=O)N3CCOCC3)C[C@H]21`, the “Percent Effect” value was -11.7%. For `O=C(Cc1ccccc1C(F)(F)F)N1CCC2(CC1)OCCCC2O` (stereo not drawn), the “Percent Effect” value was 121.4%. With `CN1CCN(C(=O)Cc2ccc(F)cc2)Cc2cccnc21.O=C(O)C(F)(F)F` the “Percent Effect” value was -3.35%. `O=C([C@@H]1C[C@@H]2CCN(C3CCOCC3)C[C@H]2O1)N1CCCC1` was tested, and the “Percent Effect” value was 111.9%. With `CCOc1ccc(C(=O)N2CCCC2c2c(C)nn(C)c2OC)cn1` (stereo not drawn) the “Percent Effect” value was 122.4%. For `COc1ccc(N2CCN(C(=O)CCn3nccc3C)CC2(C)C)cc1`, the “Percent Effect” value was -0.9656%. `CN(CCC(F)(F)F)C(=O)C1CCCN1C(=O)OC(C)(C)C` (stereo not drawn) was tested, and the “Percent Effect” value was 12.15%. `Cc1cccnc1CN(C)C(C(=O)O)c1ccc(C(C)(C)C#N)cc1` (stereo not drawn) was tested, and the “Percent Effect” value was -18.01%. In the case of `OC1(CNC2CCN(Cc3ccncc3)CC2)CCc2ccccc21` (stereo not drawn), the “Percent Effect” value is reported as 9.315%. `Cc1nc(-c2ccccc2)ccc1C(=O)N1CCn2c(C)nnc2C1` was tested, and the “Percent Effect” value was -4.566%. For `O=C(Cc1ccc(O)c(F)c1)N1CCC2(CCNCC2)CC1`, the “Percent Effect” value was 3.875%. For `Cc1c(Cl)c(C(=O)N2CC(c3cccnc3)C2)nn1C`, the “Percent Effect” value was 11%. In the case of `Cc1noc(C)c1C(=O)N1CCSc2ccc(Cl)cc21`, the “Percent Effect” value is reported as 93.15%. `O=C(COc1ccccc1)NS(=O)(=O)Cc1ccccc1` was tested, and the “Percent Effect” value was 9%. For `COc1ccc(-c2ccnc3nc(N4CCCCC4)[nH]c(=O)c23)cc1`, the “Percent Effect” value was 107.2%. In the case of `Cc1cnn(C2CN(Cc3noc(C)n3)C2)c1`, the “Percent Effect” value is reported as 14.64%. With `CN(c1cccnn1)C1CCN(C(=O)c2ccc3c(c2)COC3)CC1` the “Percent Effect” value was -3.847%. For `Cc1c[nH]c(CN2CCCn3nc(CNS(C)(=O)=O)cc3C2)n1`, the “Percent Effect” value was -1.605%. With `CCN1CC2(CC1=O)CN(C(C)=O)CCN(C(=O)NC(C)C)C2` (stereo not drawn) the “Percent Effect” value was 101.7%. In the case of `CCc1nc(CN2CCOC(CN(C)c3cccnn3)C2)cs1` (stereo not drawn), the “Percent Effect” value is reported as -6.381%. `CC(C)CN1CC[C@@H]2[C@H](CC1)N(S(C)(=O)=O)CCS2(=O)=O.O=C(O)C(F)(F)F` was tested, and the “Percent Effect” value was 96.88%. With `COc1cccc(CN2CCCC(c3nn(C)c4nccnc34)C2)c1.Cl` (stereo not drawn) the “Percent Effect” value was 110.8%. `Cc1cc(-n2cncn2)ccc1C(=O)N(C)CC(F)(F)C(F)(F)F` was tested, and the “Percent Effect” value was -10.14%. With `Cc1ccc(C(=O)N2Cc3ccccc3C2)cc1N1CCNC1=O` the “Percent Effect” value was -8.111%. With `O=C(Cc1cccs1)NCC(=O)Nc1cn[nH]c1` the “Percent Effect” value was -3.119%. In the case of `CCN(CC)C(=O)c1ccc(Cl)c(NC(=O)c2csnn2)c1`, the “Percent Effect” value is reported as 102.3%. `O=C(Cn1cc(Cl)cn1)NCCN1CCC(O)(c2ccc(F)cc2)CC1` was tested, and the “Percent Effect” value was 66.04%. With `O=C(c1ccc[nH]1)N1CC2(CCN(c3nccs3)C2)C1` the “Percent Effect” value was -14.28%. In the case of `O=C(NCCc1csc(-c2cnccn2)n1)c1cnn[nH]1`, the “Percent Effect” value is reported as -5.851%. For `Cn1cnnc1C1CCCN(C(=O)COc2ccccc2Cl)C1` (stereo not drawn), the “Percent Effect” value was 152.2%. With `COc1ccccc1CNC(=O)N1CCCC(NS(C)(=O)=O)C1` (stereo not drawn) the “Percent Effect” value was 10.46%. With `CN1CCC[C@H]1c1nc(-c2cncnc2N)no1` the “Percent Effect” value was -19.35%. In the case of `CN(C)C(=O)CN1CCC2(C1)CN(CC1CCOC1)C2.O=C(O)C(F)(F)F.O=C(O)C(F)(F)F` (stereo not drawn), the “Percent Effect” value is reported as -5.986%. `Cc1ccc(CNCc2nnc3n2CCCC3C(F)(F)F)s1` (stereo not drawn) was tested, and the “Percent Effect” value was -0.9896%. For `O=C(C1CCC2(CCN(CC3CC3)CC2)O1)N1CCCC1.O=C(O)C(F)(F)F` (stereo not drawn), the “Percent Effect” value was -8.008%. For `CN(C)c1ncc(CNC(=O)Nc2ccccc2F)n1C`, the “Percent Effect” value was -5.654%. `CCC1=N[C@@]2(CC[C@@H]3CN(C(=O)NCC(C)C)C[C@@H]32)C(=O)N1CC1CC1` was tested, and the “Percent Effect” value was 11.23%. In the case of `O=C(O)C(F)(F)F.O=C([C@H]1C[C@H]2OCC[C@H]2N(CC2CCOCC2)C1)N1CCCC1`, the “Percent Effect” value is reported as 10.32%. In the case of `CNC1CCCN(Cc2noc(C3CC3)n2)C1.Cl` (stereo not drawn), the “Percent Effect” value is reported as -6.036%. For `CCCSCC(=O)N1CCCC(c2nccn2Cc2ccncc2)C1` (stereo not drawn), the “Percent Effect” value was 15.91%. For `Cc1cn2c(n1)CCC(NC(=O)Cn1cncn1)C2` (stereo not drawn), the “Percent Effect” value was 119.2%. In the case of `CC(C)N1CCC(N2CCC(C(=O)N(C)C)CC2)CC1.O=C(O)C(F)(F)F.O=C(O)C(F)(F)F`, the “Percent Effect” value is reported as 105.3%. With `CC(C)n1nc(CNc2ncccn2)c2c1CN(S(C)(=O)=O)CC2` the “Percent Effect” value was 3.209%. For `Cc1nc(O)c2nnn(C[C@H]3CCCN3C(=O)c3ccc(F)cc3)c2n1`, the “Percent Effect” value was 99.59%. For `CNS(=O)(=O)CCNCC1(O)CCCN(CCC2CCCCC2)C1=O` (stereo not drawn), the “Percent Effect” value was 1.698%. In the case of `CN(CC(F)(F)F)C(=O)CNC(=O)N1CCC(N2CCCC2)C1` (stereo not drawn), the “Percent Effect” value is reported as 94.48%. `C1CCC(c2nnc3sc(C4CCCO4)nn23)C1` (stereo not drawn) was tested, and the “Percent Effect” value was 107.8%. In the case of `COCCn1cncc1CN1CCCC(C)(c2ccccc2)C1` (stereo not drawn), the “Percent Effect” value is reported as -12.89%. For `C[C@H](NS(C)(=O)=O)C(=O)NCc1cc(-c2ccco2)n[nH]1`, the “Percent Effect” value was 75.56%. In the case of `O=C(c1ccc(=O)[nH]n1)N1CC(c2nc(Cc3ccccc3)no2)C1`, the “Percent Effect” value is reported as -16.23%. With `CC1CCCCN1C(=O)Cn1cc(I)cn1` (stereo not drawn) the “Percent Effect” value was 11.08%. In the case of `Cc1ccc(C(C(=O)NCCN2CCCCCC2)N(C)C)cc1` (stereo not drawn), the “Percent Effect” value is reported as -4.058%.
